Values joined by “and” are separate entries in the source; they are usually repeats but may differ in a detail not shown here. Equal entries are not always repeated. Compounds without any hit were thinned out: in the full panel of roughly 83,000, 20% have a hit.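 Activity criterion: percent growth below 10, measured after cells in 96-well plates were exposed to a single compound concentration for 48 hours.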 Unmarked numbers belong to inactive results. Active and inactive are the calls of the source.
Assays:
Test in all cases: NCI-60 one-dose screen, 48 h (100 = growth as untreated, 0 = no growth, -100 = all killed)
Conditions in all cases: 10 µM
NCI-H23 lung = system: NCI-H23 lung
NCI-H226 lung = system: NCI-H226 lung
NCI-H322M lung = system: NCI-H322M lung
HOP-62 NSCLC = system: HOP-62 NSCLC
NCI-H460 lung = system: NCI-H460 lung
NCI-H522 lung = system: NCI-H522 lung
A549/ATCC NSCLC = system: A549/ATCC NSCLC
786-0 renal = system: 786-0 renal
COLO 205 colon = system: COLO 205 colon
DU-145 prostate = system: DU-145 prostate
K-562 leukemia = system: K-562 leukemia
MALME-3M melanoma = system: MALME-3M melanoma
MDA-MB-231 breast = system: MDA-MB-231 breast
RXF 393 renal = system: RXF 393 renal
SF-268 CNS = system: SF-268 CNS
SF-295 CNS = system: SF-295 CNS
SF-539 CNS = system: SF-539 CNS
UACC-257 melanoma = system: UACC-257 melanoma
M14 melanoma = system: M14 melanoma
HOP-92 NSCLC = system: HOP-92 NSCLC

Row | Compound | growth (NCI-H23 lung) | growth (NCI-H226 lung) | growth (NCI-H322M lung) | growth (HOP-62 NSCLC) | growth (NCI-H460 lung) | growth (NCI-H522 lung) | growth (A549/ATCC NSCLC) | growth (786-0 renal) | growth (COLO 205 colon) | growth (DU-145 prostate) | growth (K-562 leukemia) | growth (MALME-3M melanoma) | growth (MDA-MB-231 breast) | growth (RXF 393 renal) | growth (SF-268 CNS) | growth (SF-295 CNS) | growth (SF-539 CNS) | growth (UACC-257 melanoma) | growth (M14 melanoma) | growth (HOP-92 NSCLC)
1 | CC(=O)Nc1c2sscc-2n(C)c1=O | -95.3% (active) | -100% (active) | -100% (active) | -100% (active) | -77.4% (active) | -90.8% (active) | -65% (active) | -100% (active) | -87.1% (active) | -100% (active) | -72.9% (active) | -89.7% (active) | -92.4% (active) | -92.5% (active) | -80.4% (active) | -96.5% (active) | -94.9% (active) | -44.5% (active) | -96.7% (active) | –
2 | COc1cc(/C=C/[N+](=O)[O-])cc(Br)c1OC | -67.9% (active) | -18.3% (active) | 99.5% | 59.5% | – | -71.5% (active) | 57.2% | -56.7% (active) | 17.5% | 66.5% | 4.74% (active) | 98.1% | 7.14% (active) | -80.5% (active) | 32% | 78.3% | 28.5% | -13.2% (active) | -72.1% (active) | 72.6%
3 | C[C@@H]1C[C@@H]([C@H](O)CC2CC(=O)NC(=O)C2)C(=O)[C@@H](C)C1 | -3.78% (active) | 11.6% | 2.7% (active) | 3.86% (active) | 4.51% (active) | -15.6% (active) | 0.381% (active) | 0.349% (active) | -14.9% (active) | 4.37% (active) | – | 1.97% (active) | 0.445% (active) | – | 5.71% (active) | 2.62% (active) | -5.66% (active) | -4.83% (active) | -9.1% (active) | –
4 | CC/C(=C/c1ccc(OC)cc1OC)[N+](=O)[O-] | 59% | 111% | 90.3% | 74% | 49.5% | -41.7% (active) | 65.1% | -53% (active) | -40.7% (active) | 39.1% | 3.65% (active) | 8.59% (active) | 18.4% | -59.6% (active) | 41.5% | 101% | -1.55% (active) | 45.8% | 54% | –
5 | C=C1C(=O)O[C@@H]2C[C@@H](C)[C@@H]3C=CC(=O)[C@@]3(C)[C@@H](O)[C@H]12 | -36.3% (active) | -38.6% (active) | -24.7% (active) | -44.6% (active) | -26.4% (active) | -81.2% (active) | -3.45% (active) | -71.6% (active) | -95% (active) | -100% (active) | -56.9% (active) | -76.6% (active) | -63.2% (active) | 1.51% (active) | -45% (active) | -35.8% (active) | -73.3% (active) | 1.25% (active) | -64.8% (active) | –
6 | [Cl][Hg][c]1ccc2ccccc2c1 | -67.1% (active) | -20.6% (active) | -53.1% (active) | -79.9% (active) | -4.3% (active) | -95.1% (active) | 19.6% | -92.2% (active) | -87.4% (active) | -22.1% (active) | -13.1% (active) | – | -69.6% (active) | -97% (active) | -70.4% (active) | 17.3% | -13.7% (active) | -86.7% (active) | -99.1% (active) | –
7 | NC(Cc1ccccc1)c1ccccc1 (stereo not given) | 97.7% and 105% | 91.9% and 97.7% | 102% and 103% | 105% | 107% and 111% | 94.5% | 111% | 97.4% and 98.4% | 103% and 105% | 117% and 120% | 108% and 94.4% | 106% and 109% | 102% and 95% | 105% and 109% | 106% and 103% | 102% and 104% | 103% and 97.2% | 106% and 95.4% | 95.1% and 94% | –
8 | O=C(CBr)Nc1ccc(Cl)cc1 | 81.2% | 91.2% | 101% | – | 106% | -67.2% (active) | 100% | 56.6% | -3.53% (active) | 105% | 12.8% | 29.8% | 64.4% | 97.7% | 88.9% | 103% | 105% | 99.7% | 67.2% | 91.9%
9 | CC(=O)[O][Hg][c]1c(C)c(C)cc(C)c1C | -45.3% (active) | -5.8% (active) | 3.3% (active) | -82.6% (active) | -16.7% (active) | -96.4% (active) | 91.5% | 19% | -9.36% (active) | -61% (active) | -10.1% (active) | – | -51.5% (active) | -45.5% (active) | -74.4% (active) | 13.6% | 41.9% | -64.1% (active) | -87% (active) | –
10 | O=[N+]([O-])/C=C\c1ccc2c(c1)OCO2 | 87.2% | 103% | 113% | – | 84.8% | 72.2% | 81.7% | 89.6% | 89.8% | 88.7% | 78.2% | – | 101% | 74.4% | 86.7% | 83.3% | 94.8% | 75% | 76.6% | 79.3%
11 | C/C1=C\[C@H](C)C[C@H](C)OC(=O)C[C@H](c2ccc(O)cc2)NC(=O)[C@@H](Cc2c(Br)[nH]c3ccccc23)N(C)C(=O)[C@H](C)NC(=O)[C@@H](C)C1 | -4.18% (active) | -6.93% (active) | 8.82% (active) | -40.4% (active) | -13% (active) | -62.5% (active) | 3.5% (active) | -55.9% (active) | 9.93% (active) | -15.6% (active) | 0.288% (active) | -65% (active) | -33.2% (active) | -49.2% (active) | -30.3% (active) | -61.2% (active) | -36.8% (active) | 0.643% (active) | -71.2% (active) | –
12 | Cc1cc(C)c(C[N+](C)(C)C)c(C)c1C | 3.56% (active) | 11.7% | 1.22% (active) | 5.53% (active) | 5.07% (active) | -39.5% (active) | 5.53% (active) | 4.58% (active) | 0.186% (active) | 5.6% (active) | 7.21% (active) | – | -12.6% (active) | – | 2.43% (active) | 2.12% (active) | -7.58% (active) | 16.9% | 10.5% | –
13 | COc1cc([C@@H]2c3cc4c(c(O)c3C[C@H]3COC(=O)[C@@H]32)OCO4)cc(OC)c1OC | 17.3% | 48.8% | 21.9% | – | 0.25% (active) | -25% (active) | 24.9% | -69.8% (active) | -69.5% (active) | -28.2% (active) | 7.73% (active) | 40.4% | 21% | 14.3% | 21.5% | -22.2% (active) | -18% (active) | 57.5% | -66.3% (active) | -31.4% (active)
